Sampled rows, rich in hits. Any-hit rate of the full collection: about 2.9%.
CRFBP-R2 block – blocks CRF-induced signaling of the CRF-BP/CRF-R2 complex; HEK293 CRF-R2/CRF-BP, CRF-induced calcium fluorescence; inhibition, % at 11.8 µM; 350,000 compounds, 0.59% hits; AID 588475;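 active means inhibition of the ligand-induced calcium signal above about 50% at the single tested concentration, limit read from the data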
MEKK2 mut-MEK5 – signal of MEK5 binding to mutant human MEKK2 PB1 domain. AID 1530. percent response, % at 10 µM. bead flow cytometry, Alexa488-MEK5 binding to MEKK2 mutant. 290,000 compounds, 0.35% hits; in the data active means percent response above about 24%, passing the limit was not always enough
MEKK2 WT-MEK5 – raises or lowers MEK5 binding to wildtype human MEKK2 PB1 domain | bead flow cytometry, Alexa488-MEK5 binding to MEKK2 WT; actives lie on both sides | binding response (% of control), % at 10 µM | 290,000 compounds, 1.1% hits | AID 1531; in the data active means binding response below about 67% or above about 130%
MEKK3 PB1 HTS – raises or lowers MEK5 binding to the human MEKK3 PB1 domain | bead-based flow cytometry, Alexa488-MEK5 binding to MEKK3; actives lie on both sides; 0 = blocked by unlabeled MEK5, 100 = vehicle | AID 1529 | 290,000 compounds, 1.4% hits | Q99759 | binding response (% of control), % at 10 µM;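 active means binding response more than 3 SD above or below the average of its plate-row segment, actives on both sides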;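 further: Alexa488 bead fluorescence after subtracting the streptavidin-only scavenger bead signal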
Target sequence (Q99759 whole entry, looked up, the tested form may be a part): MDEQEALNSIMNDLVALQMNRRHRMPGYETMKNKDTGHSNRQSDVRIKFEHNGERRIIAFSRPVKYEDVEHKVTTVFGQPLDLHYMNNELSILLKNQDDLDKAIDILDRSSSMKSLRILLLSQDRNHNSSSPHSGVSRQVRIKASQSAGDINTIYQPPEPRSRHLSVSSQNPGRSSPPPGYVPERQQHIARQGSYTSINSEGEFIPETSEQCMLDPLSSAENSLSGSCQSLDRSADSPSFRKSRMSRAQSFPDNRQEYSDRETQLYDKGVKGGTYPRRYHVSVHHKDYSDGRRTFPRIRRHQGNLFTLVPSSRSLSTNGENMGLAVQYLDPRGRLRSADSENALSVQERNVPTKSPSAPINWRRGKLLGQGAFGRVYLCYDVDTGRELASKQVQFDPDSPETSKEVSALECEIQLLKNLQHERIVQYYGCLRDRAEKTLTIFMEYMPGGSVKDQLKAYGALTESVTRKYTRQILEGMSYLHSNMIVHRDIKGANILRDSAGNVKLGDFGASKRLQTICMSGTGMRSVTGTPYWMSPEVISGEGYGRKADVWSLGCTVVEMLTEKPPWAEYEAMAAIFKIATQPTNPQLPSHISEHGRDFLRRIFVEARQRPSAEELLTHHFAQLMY
ABCB6 inh MLPCN – blocks the human ABCB6 transporter; K562-ABCB6 porphyrin accumulation, flow cytometry, 1 h; stronger effect = lower value; fluorescence ratio to DMSO, % at 10 µM; 360,000 compounds, 0.19% hits;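 active means fluorescence ratio to DMSO below 75%, the collection mean minus 3 SD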;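 further: signal is porphyrin accumulated inside mitochondria; 100% equals median channel fluorescence of DMSO control wells; lower ratio means ABCB6 inhibition with less porphyrin fluorescence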
CRFBP-R2 agonist – CRF-BP/CRF-R2 complex agonism; HEK293 CRF-R2/CRF-BP, calcium dye fluorescence (FLIPR); percent of saturating CRF peptide response; AID 588473; 350,000 compounds, 0.46% hits; activation, % at 13.2 µM;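 active means activation of at least 50%, plus an integration ratio under a set limit after plate pattern correction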;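 further: plate controls were neutral control wells without compound for no effect and CRF at EC100 for full effect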
MEKK2wt confirm – raises or lowers MEK5 binding to wildtype human MEKK2, retest; shares compounds with MEKK3 PB1 HTS; bead flow cytometry, Alexa488-MEK5 binding to MEKK2 WT; actives lie on both sides; binding response (% of control), % at 10 µM; 5,900 compounds, 2.4% hits; AID 1892; in the data active means binding response below about 16% or above about 210%; inactive means in between
MEKK2mut confirm – signal of MEK5 binding to mutant human MEKK2, retest; shares compounds with MEKK3 PB1 HTS; bead flow cytometry, Alexa488-MEK5 binding to MEKK2 mutant; percent response, % at 10 µM; 5,900 compounds, 2% hits; in the data active means percent response mostly above about 71%, no sharp cut-off; inactive means mostly below about 38%;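 further: higher means compound restores mutant binding toward wildtype level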
MEKK3-MEK5 inh – MEKK3-MEK5 PB1 inhibition, single concentration confirmation. shares compounds with MEKK3 PB1 HTS. bead flow cytometry, Alexa488-MEK5 binding to MEKK3; stronger effect = lower value. binding response (% of control), % at 10 µM. 5,900 compounds, 1.8% hits. AID 1894;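 active means binding response below 72% of control, or above a set upper limit, though filed actives all read lower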;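 further: 100% = DMSO only wells and 0% = binding blocked by excess unlabeled MEK5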
Active calls of the source: *; i = inactive; . = not tested or not shown; [ ] = dose if it differs, or a comment.

SMILES	CRFBP-R2 block	MEKK2 mut-MEK5	MEKK2 WT-MEK5	MEKK3 PB1 HTS	ABCB6 inh MLPCN	CRFBP-R2 agonist	MEKK2wt confirm	MEKK2mut confirm	MEKK3-MEK5 inh
CC(=O)c1cc2cccc(OC3(C)CCN(Cc4ccc5ccccc5c4)C3)c2o1 (stereo not given)	.	.	.	.	95.0	.	.	.	.
CC(C)(C)c1cc(NCCCn2ccnc2)n2ncc(-c3ccc(Cl)cc3)c2n1	-46.6	37.0*	157.0*	98.0	109.0	-1.1	158.0	37.0	113.0
C=CCSc1nnc(NC(=O)C2CC(=O)N(c3ccc4c(c3)OCCO4)C2)s1 (stereo not given)	-11.7	.	.	.	80.0	-0.3	.	.	.
COc1ccccc1CN1CCC(n2nccc2NC(=O)CCCc2ccccc2)CC1	0.9	19.0	142.0*	103.0	98.0	-0.6	162.0	54.0	113.0
CCCn1c(N)c(N(CCOC)C(=O)c2cc(C)cc(C)c2)c(=O)[nH]c1=O	-0.6	5.0	99.0	100.0	101.0	-1.4	.	.	.
COCCn1c(Sc2ccccc2)nc2c1c(=O)[nH]c(=O)n2C	-0.6	-21.0	3.0*[inhibitor]	2.0*[inhibitor]	101.0	-0.7	101.0	3.0	100.0
O=C(CCCN1C(=O)c2cccc3cccc(c23)C1=O)NC1CCS(=O)(=O)C1 (stereo not given)	-3.2	-2.0	101.0	103.0	104.0	1.4	.	.	.
CS(=O)(=O)N1CCN(c2ccc(NC(=O)c3cccnc3Cl)cc2)CC1	-2.9	-20.0	-3.0*[inhibitor]	1.0*[inhibitor]	100.0	3.8	96.0	-7.0	84.0
Cc1ccc(-c2nc3n(n2)Cc2ccccc2-3)cc1	-0.2	-1.0	103.0	103.0	90.0	-0.6	.	.	.
CNc1oc(/C=C/c2cccc(OC)c2)nc1C#N	17.9	7.0	110.0	105.0	101.0	-6.6	.	.	.
O=C(c1cccc(Cl)c1)N1CCC2CC1c1cc(N3CCOCC3)ccc12 (stereo not given)	-3.8	.	.	.	103.0	-1.8	.	.	.
CC(NCc1cccc(OCc2ccccc2)c1)C(O)c1ccccc1 (stereo not given)	-10.0	12.0	119.0	100.0	101.0	1.1	.	.	.
Cn1c(CN2CCN(C(=O)c3ccc(F)cc3)CC2)nc2cc([N+](=O)[O-])ccc21	10.4	1.0	106.0	147.0*	101.0	0.4	100.0	0.0	101.0
CN(C(=S)Nc1ccc(SC(F)F)cc1)c1ccc(O)cc1	0.5	0.0	107.0	133.0*	100.0	-1.8	113.0	6.0	102.0
COC(=O)C(=NNc1c(C)n(C)n(-c2ccccc2)c1=O)C(=O)OC	15.8	1.0	112.0	141.0*	105.0	0.3	72.0	-16.0	74.0
CN(C)CCNC(=O)c1cc2c(s1)-c1ccccc1OC2	14.5	24.0*	132.0	112.0	97.0	-1.6	108.0	2.0	99.0
Cc1cc(NCCCN2CCOCC2)n2ncc(-c3ccccc3)c2n1	-8.6	-17.0	90.0	79.0	106.0	-1.9	.	.	.
CSc1ccccc1OCc1cc(C(=O)N2CCc3c(Cl)cccc3C2)no1	-1.4	0.0	97.0	102.0	100.0	5.0	.	.	.
CC(=O)c1cc(C#N)c(NCc2cc(-c3ccccc3)no2)nc1C	-6.4	-1.0	104.0	111.0	96.0	1.2	.	.	.
Cc1c(C)n(-c2ccc(Cl)cc2)c2ncnc(N)c12	-33.5	-1.0	99.0	103.0	91.0	-2.2	.	.	.
N#C/C(=C\C1=C(N2CCOCC2)C(=C\c2ccc(Cl)cc2)/CC1)C(=O)Nc1ccccc1F	-36.6	-9.0	.	7.0*[inhibitor]	i	0.8	72.0	-19.0	73.0
Cc1oc2ccc(NS(=O)(=O)c3ccccc3)cc2c1C(=O)Nc1ccccc1	-14.4	-1.0	94.0	129.0*	99.0	-1.1	100.0	0.0	105.0
CCOC(=O)C(CCCOc1ccccc1)C(=O)OCC	23.5	-35.0	65.0	43.0*[inhibitor]	103.0	-0.5	96.0	-5.0	101.0
CN(C)CCCNc1ncnc2oc(-c3ccccc3)c(-c3ccccc3)c12	1.1	19.0	134.0*	107.0	96.0	0.2	115.0	14.0	100.0
O=C(NC(NC(=S)Nc1ccccc1O)C(Cl)(Cl)Cl)c1ccco1 (stereo not given)	-5.1	0.0	101.0	116.0	99.0	3.6	.	.	.
SMILES	CRFBP-R2 block	MEKK2 mut-MEK5	MEKK2 WT-MEK5	MEKK3 PB1 HTS	ABCB6 inh MLPCN	CRFBP-R2 agonist	MEKK2wt confirm	MEKK2mut confirm	MEKK3-MEK5 inh
Cc1cccc(NC(=O)CSc2nc3nc4c(cc3c(=O)n2-c2ccccc2)CCCC4)c1	-51.3	0.0	104.0	132.0*	94.0	4.7	90.0	-3.0	99.0
CC(=O)N(C)c1ccc(OCC(O)Cn2c(C)nc3ccccc32)cc1 (stereo not given)	1.3	1.0	115.0	135.0*	101.0	1.3	98.0	-2.0	101.0
CN(C)n1cccc1/C=C(\C#N)S(=O)(=O)c1ccc(Cl)cc1	-3.1	33.0	120.0	139.0*	95.0	1.4	101.0	-6.0	104.0
CC(NCc1ccc(OCc2ccc(Cl)cc2)cc1)C(O)c1ccccc1 (stereo not given)	-18.1	4.0	144.0*	94.0	94.0	0.5	160.0	33.0	96.0
O=c1c(N2CCOCC2)c(N2CCOCC2)c1=O	-0.5	-33.0	52.0	42.0*[inhibitor]	96.0	0.1	105.0	2.0	103.0
CCN(CC)CCNC(=O)c1ccc(NC(=O)c2ccc(COc3ccccc3)cc2)cc1	-8.0	26.0*	162.0*	101.0	95.0	-0.5	168.0	31.0	106.0
O=[N+]([O-])c1ccc(/C=N/Nc2nc(N3CCCC3)nc(N3CCCC3)n2)o1	-10.8	-3.0	93.0	98.0	90.0	-0.5	.	.	.
S=C(NCCCN1CCOCC1)N1CCN(c2nc(-c3ccccc3)cs2)CC1	-0.6	2.0	117.0	100.0	90.0	-0.8	.	.	.
CCOC(=O)C1CCN(C(=O)COC(=O)CNC(=O)c2ccc(C(C)(C)C)cc2)CC1	-5.9	.	.	.	100.0	1.4	.	.	.
Cc1ccc(S(=O)(=O)N2CCOCC2)cc1NC(=O)COC(=O)C1COc2ccccc2O1 (stereo not given)	21.8	0.0	109.0	144.0*	105.0	-4.7	101.0	-2.0	98.0
O=C(Nc1nnc(-c2ccc3c(c2)CCCC3)o1)c1c(F)cccc1F	9.9	-3.0	86.0	68.0*[inhibitor]	89.0	-4.8	102.0	3.0	108.0
CN1/C(=C\C(=O)Nc2ccc(Cl)cc2)C(C)(C)c2ccccc21	-16.3	0.0	103.0	107.0	114.0	0.2	.	.	.

Source: PubChem (several laboratories)
